# Results: the supplement of paper PMC3545927
# Some of the results follow. The true hit rate is not given.
# Molecular target: furin, P09958
# Experiment: furin cleavage Z-score vs untreated control; higher = more cleavage, active = 3.5 or more, inactive = 1 or less, 8 variable residues between constant flanks
# Summary of the method: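 Reactions of 0.01 ml ran for 7.5, 15 or 30 min in 50 mM HEPES pH 7.5 with CaCl2 and NaCl, at 1:10 enzyme:substrate. In them, purified furin acted on bead-held 8-mer peptides fused to a cDNA oligonucleotide. The cleavage Z-score was obtained by lowess-adjusting log sequencing counts of released DNA against furin-free reactions and scaling by median absolute deviation.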
# furin, P09958, sequence (P09958 whole entry): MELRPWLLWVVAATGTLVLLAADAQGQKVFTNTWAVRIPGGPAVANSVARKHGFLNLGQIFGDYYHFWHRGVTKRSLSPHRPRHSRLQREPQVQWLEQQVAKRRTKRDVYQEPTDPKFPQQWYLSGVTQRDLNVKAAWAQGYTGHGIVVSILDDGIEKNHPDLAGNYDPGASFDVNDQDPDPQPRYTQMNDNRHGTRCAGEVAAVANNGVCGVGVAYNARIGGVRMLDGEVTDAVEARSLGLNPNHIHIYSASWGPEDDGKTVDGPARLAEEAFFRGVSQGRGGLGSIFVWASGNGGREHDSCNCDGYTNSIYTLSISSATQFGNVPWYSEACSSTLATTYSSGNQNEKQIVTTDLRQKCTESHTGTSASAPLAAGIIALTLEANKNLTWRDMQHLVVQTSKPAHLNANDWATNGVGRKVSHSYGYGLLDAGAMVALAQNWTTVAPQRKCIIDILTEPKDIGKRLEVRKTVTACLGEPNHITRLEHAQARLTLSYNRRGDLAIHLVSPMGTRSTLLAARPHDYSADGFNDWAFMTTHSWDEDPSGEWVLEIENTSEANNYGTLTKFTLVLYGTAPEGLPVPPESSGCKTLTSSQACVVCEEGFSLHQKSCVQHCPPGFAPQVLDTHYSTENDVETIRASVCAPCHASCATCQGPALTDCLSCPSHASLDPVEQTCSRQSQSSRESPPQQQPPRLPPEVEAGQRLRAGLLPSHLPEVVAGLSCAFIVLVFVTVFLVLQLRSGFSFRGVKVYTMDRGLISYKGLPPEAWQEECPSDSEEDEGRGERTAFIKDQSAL
Sequence,furin cleavage Z-score (7.5 min),furin cleavage Z-score (15 min),furin cleavage Z-score (30 min)
CAMEECSQQLAGNASASA [HC1762],1.29,0.207 (inactive),0.503 (inactive)
CAVCPRMKRKAGNASASA [FS-385],6.36 (active),7.19 (active),7.64 (active)
CAMAARMKRKAGNASASA [FS-1467],8.01 (active),8.75 (active),8.6 (active)
CAMEECSQHKAGNASASA [HC1774],-0.682 (inactive),0.0797 (inactive),-0.301 (inactive)
CAGARRAKRKAGNASASA [FS-1326],5.27 (active),5.92 (active),5.79 (active)
CAEVVSSTWVAGNASASA [HC135],0.7 (inactive),-1.48 (inactive),0.771 (inactive)
CAVFTGLTHIAGNASASA [HC941],-1.4 (inactive),0.134 (inactive),-1.78 (inactive)
CAQMVIIKLGAGNASASA [HC628],1.18,-0.535 (inactive),0.271 (inactive)
CAKKRRATRFAGNASASA [FS-450],1.73,3.42,4.38 (active)
CAKTNRKTRFAGNASASA [FS-345],1.94,3.24,4.81 (active)
CAIFKRKKRIAGNASASA [FS-1212],3.24,3.6 (active),5.56 (active)
CAQNERSYRIAGNASASA [FS-183],-0.223 (inactive),1.02,0.628 (inactive)
CANPQRFDRIAGNASASA [FS-1039],-0.635 (inactive),-0.196 (inactive),0.174 (inactive)
CAILQRLKRIAGNASASA [FS-1346],3.62 (active),3.86 (active),6.79 (active)
CAFLEVVTSTAGNASASA [HC2267],-1.17 (inactive),-0.113 (inactive),-1.92 (inactive)
CARAFTEAMTAGNASASA [HC1539],0.545 (inactive),-0.418 (inactive),0.0305 (inactive)
CAVAYYRGLDAGNASASA [HC868],0.403 (inactive),1.75,-1.15 (inactive)
CAAHWGVLAGAGNASASA [HC336],-1.27 (inactive),-1.2 (inactive),-0.699 (inactive)
CAKKRRKKRIAGNASASA [FS-936],3.69 (active),6.37 (active),7.05 (active)
CAIYCRKKRIAGNASASA [FS-806],2.51,0.629 (inactive),4.48 (active)
CASLHLKKRIAGNASASA [FS-625],-0.694 (inactive),-1.61 (inactive),0.811 (inactive)
CAIQSRRKKIAGNASASA [FS-443],0.424 (inactive),-0.328 (inactive),0.24 (inactive)

Sequence,furin cleavage Z-score (7.5 min),furin cleavage Z-score (15 min),furin cleavage Z-score (30 min)
CAEWLRKKRIAGNASASA [FS-418],0.96 (inactive),1.09,1.3
CAYREVPCHRAGNASASA [HC2429],1.27,-0.258 (inactive),-1.27 (inactive)
CACNDSLNTGAGNASASA [HC375],-1.58 (inactive),0.314 (inactive),-2.54 (inactive)
CAVVCCSMAYAGNASASA [HC2063],0.877 (inactive),1.72,0.58 (inactive)
CADRSRGKRFAGNASASA [FS-410],7.7 (active),10.3 (active),8.8 (active)
CAKKIRGKRFAGNASASA [FS-672],6.75 (active),8.84 (active),7.44 (active)
CATTPSSGSWAGNASASA [HC55],-0.371 (inactive),-0.739 (inactive),-0.54 (inactive)
CAVVCCSMSYAGNASASA [HC94],0.423 (inactive),0.141 (inactive),0.568 (inactive)
CADEVDGVDEAGNASASA [CS2],-0.934 (inactive),-0.925 (inactive),-0.54 (inactive)
CAPCTPLPAPAGNASASA [HC1195],-0.0603 (inactive),-1.7 (inactive),-1.53 (inactive)
CADRSRRVRSAGNASASA [FS-1190],12.9 (active),12.1 (active),9.2 (active)
CALELRRVRSAGNASASA [FS-605],0.493 (inactive),1.94,2.52
CASAGHTVSGAGNASASA [HC356],-0.221 (inactive),-0.0745 (inactive),0.22 (inactive)
CAHLKRDTEDAGNASASA [FS-2863],-0.885 (inactive),0.879 (inactive),-0.411 (inactive)
CASAGRHVRSAGNASASA [FS-1408],8 (active),10.8 (active),7.16 (active)
CAHLKRRVRSAGNASASA [FS-793],11.8 (active),10.6 (active),9.61 (active)
CAPLRRFWRSAGNASASA [FS-1602],-0.433 (inactive),-0.244 (inactive),0.194 (inactive)
CAFSSRDERSAGNASASA [FS-588],-0.242 (inactive),-1.07 (inactive),-1.76 (inactive)
CAPKSRIVRSAGNASASA [FS-369],14.9 (active),13.8 (active),11.4 (active)
CAVVCCSCSYAGNASASA [HC2060],-1.87 (inactive),-2.14 (inactive),-0.914 (inactive)
CAVNCCSMSYAGNASASA [HC2021],0.193 (inactive),1.19,-0.734 (inactive)
